Bioassay records: PubChem, ICCB-Longwood Screening Facility, Harvard Medical School
Vaccinia pol inh – blocks vaccinia virus processive DNA synthesis; in vitro processive DNA synthesis, absorbance read-out; active compounds read low; normalized absorbance, % (concentration not given with the values); 46,000 tested, 0.94% active; AID 493162; in the data active = normalized absorbance mostly below about 85%, no sharp cut-off; inactive = mostly above about 86%
Of the large screens only hits and unclear results are named; the others gave an inactive call. The entries come from a sample that favours hits as a whole.

CCn1c(=O)c2c(c3ccccc31)Oc1ccc(C)cc1N=C2C	none
CCn1cc(C(=O)O)c(=O)c2cc(F)c(N3CCNCC3)cc21	Vaccinia pol inh 77
CCOC(=O)CNc1ccccc1C#N	none
Cc1ccc(C(=O)NCCN2CCCC2)cc1	none
CN(C)c1cccc(NC(=O)c2cccs2)c1	none
Cc1ccc(C(=O)Nc2nnc(SCC(=O)N3CCCCC3)s2)cc1	none
O=C1NC(=O)C(Cc2ccccc2)S1 (configuration not stated)	Vaccinia pol inh 79
O=C1NC(=O)C(c2ccccc2)c2ccccc21 (configuration not stated)	none
COc1ccc(S(=O)(=O)Cc2ccc(C(=O)N3CCOCC3)o2)cc1	none
CCCCN(Cc1ccco1)C(=O)c1cc2c(=O)oc3ccc(C)cc3c2s1	none
CC1CCN(CC(O)Cn2c3ccccc3c3ccccc32)CC1 (configuration not stated)	none
O=C1C=CC(=O)N1c1ccc(S(=O)(=O)Nc2ccc(C(F)(F)F)cc2)cc1	none
N#Cc1ccccc1Oc1ccccc1F	none
COC(=O)c1c2c(n3ccc(C)cc13)C(=O)c1ccccc1C2=O	none
COc1ccc(-c2c(C)oc3cc(O)ccc3c2=O)cc1	none
OCC(O)Cn1c2ccc(Br)cc2c2cc(Br)ccc21 (configuration not stated)	Vaccinia pol inh 65
COc1ccc(-c2cc(=NCCc3ccccc3)c3cc(C)ccc3o2)cc1	Vaccinia pol inh 41
CN1C(=O)c2ccccc2Sc2ccc(C(=O)O)cc21	none
OC(COc1ccccc1Br)CN1CCNCC1 (configuration not stated)	none
CCOc1ccccc1C1C=CCC1 (configuration not stated)	none
CN1C(=O)/C(=C\c2ccccc2)Sc2ccc(C(=O)NC3CCCCC3)cc21	none
COC(=O)C(NC(=O)c1cccs1)C12CC3CC(CC(C3)C1)C2 (configuration not stated)	none
Cc1cc2[nH]c(=O)c(=O)[nH]c2cc1S(=O)(=O)N1CCCc2ccccc21	none
O=C1NC(=O)C(Cc2ccc(C(=O)O)cc2)S1 (configuration not stated)	none
O=C(O)c1ccc(CSCc2ccccc2)o1	none
CN(C)CC(O)Cn1c2ccc(Cl)cc2c2cc(Cl)ccc21 (configuration not stated)	Vaccinia pol inh 27
CCOC(=O)CSc1sc(C(=O)OCC)c(N)c1C#N	none
CCC(C(=O)O)n1nc(C)c2sc3ccccc3c2c1=O (configuration not stated)	none
CC(C)(C)C(=O)CSc1nc2ccccc2c(=O)n1-c1ccc(F)cc1F	none
CCc1ccc2oc(-c3ccc(OC)cc3)cc(=NCC(=O)O)c2c1	none
Cc1ccc2nc(Cl)c3cc(C(=O)N(CCN(C)C)Cc4ccco4)sc3c2c1	Vaccinia pol inh 53
COc1ccc(-c2cc(=Nc3ccc(O)cc3)c3cc(C)ccc3o2)cc1	Vaccinia pol inh 54
CCOC(=O)CCC(=O)O[C@H]1[C@H](O[C@@H]2[C@@H](C)[C@H](O[C@H]3C[C@@](C)(OC)[C@@H](O)[C@H](C)O3)[C@@H](C)C(=O)O[C@H](CC)[C@@](C)(O)[C@H](O)[C@@H](C)C(=O)[C@H](C)C[C@@]2(C)O)O[C@H](C)C[C@@H]1N(C)C	none
COc1ccc(-c2cc(=NC(CC(C)C)C(=O)O)c3cc(C)ccc3o2)cc1 (configuration not stated)	none
CCOc1ccccc1NC(=O)CSc1ccc(-c2cccs2)nn1	none
O=C(O)CC(c1ccsc1)n1cccc1 (configuration not stated)	none
O=C(O)c1cc(-c2ccco2)nc2ccc(Br)cc12	none
c1ccc(-c2nc(N3CCCC3)nc3ccccc23)cc1	none
Cc1ccc(C)n1C(CC(=O)O)c1ccc(F)cc1 (configuration not stated)	none
O=C1/C(=C/c2cccs2)SC(=S)N1c1ccc(Cl)c(Cl)c1	none
NC(N)=Nc1nc(-c2ccccc2)c2ccccc2n1	Vaccinia pol inh 51
CN1CCc2c(sc(NC(=O)c3ccc4ncsc4c3)c2C(N)=O)C1	Vaccinia pol inh 85
CCOC(=O)c1c(C)n(Cc2ccccc2)c2ccc(O)cc12	none
CN1CCCC(OC(=O)c2cncc(Br)c2)C1 (configuration not stated)	none
CC(=O)Nc1ccc(N=Cc2ccc(OC(=O)c3ccccc3Br)cc2O)cc1	Vaccinia pol inh 82
O=C(O)c1oc2ccccc2c1COc1ccccc1	Vaccinia pol inh 72
O=C(O)c1oc2ccccc2c1CSc1ccccn1	none
O=C1C=C(O)c2nc(-c3ccccc3)cc(C(=O)O)c2C1=O	none
COc1ccc(-c2cc(=Nc3ccc(OC)c(OC)c3)c3ccccc3o2)cc1	none
CN(C)/C=C/C(=O)c1ccc2c(c1)CCO2	none
COc1ccc(CC(=O)N=c2sc3cc(Cl)ccc3n2C)cc1	none
CCNc1cc(N)[n+](CC)c2n[nH]c(/N=C/c3cc(Cl)cc(Cl)c3O)c12	Vaccinia pol inh 69
CC(Sc1ccccc1)C(=O)Nc1ccc(CC#N)cc1 (configuration not stated)	none
Cc1ccccc1/C=N/N1C(=O)c2ccc3c4c(ccc(c24)C1=O)CC3	none
CCn1c2c(c3cc(Br)ccc31)CCCC2=O	none
COC(=O)c1cccc2c1-c1ccccc1/C2=N/O	Vaccinia pol inh 58
O=C(NCCCN1CCCC1)c1csc2c1CCCCC2	none
